Compound activity as filed in PubChem BioAssay.
Sampled rows, rich in hits. Any-hit rate of the full collection: about 11%.
L3MBTL1 block – qHTS Assay for the Inhibitors of L3MBTL1 | Potency, µM (highest dose often 57.1 µM), without a hit: at the top dose activity, negative = inhibition, actives largely listed as inhibitors | AlphaScreen L3MBTL1–H3K9me1 peptide binding | actives 0.66% (n = 230,000); note: potency is the fitted concentration of half-maximal effect; % is set by controls: 0 for no effect and ±100 for the full control effect; nearly all actives have a fitted effect of over 60% in size
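First, the protein-peptide complex forms for 30 min at room temperature (L3MBTL1 50 nM, biotinylated H3K9me1 peptide 75 nM). Next, compounds are pin-transferred and incubated 30 min. Finally, AlphaScreen beads are added and read after 30 min.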
G9a inh – qHTS Assay for Inhibitors of Histone Lysine Methyltransferase G9a; Histone-lysine N-methyltransferase EHMT2 (Homo sapiens), Q96KQ7; G9a H3K9 monomethylation, AlphaScreen, 2 h; Potency, µM (titrated, usually from 102 µM), for inactives: at the top dose activity, negative = inhibition, most hits filed as inhibitors; actives 8.8% (n = 350,000); note: potency is the fitted concentration of half-maximal effect; % is set by controls: 0 for no effect and ±100 for the full control effect; nearly all actives have a fitted effect of over 75% in size
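G9a (20 nM) was preincubated 15 min with compound, then reacted 2 h at room temperature with 500 nM biotin-H3K9 peptide and 20 µM SAM. Monomethyl-H3K9 detected by AlphaScreen using anti-H3K9me1 antibody.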
JMJD2A Tudor inh – qHTS Assay for Inhibitors of JMJD2A-Tudor Domain. AlphaScreen JMJD2A-Tudor / H3K4me3 peptide binding. Potency, µM (series often up to 114 µM), for the others: at the top dose activity change, negative = inhibition, most hits filed as inhibitors. actives 4.4% (n = 390,000). AID 504339, 2011; note: potency is the fitted concentration of half-maximal effect; % is set by controls: 0 for no effect and ±100 for the full control effect; nearly all actives have a fitted effect of over 50% in size
PI5P4Ka inh – qHTS for Inhibitors of phosphatidylinositol 5-phosphate 4-kinase (PI5P4K). Phosphatidylinositol 5-phosphate 4-kinase type-2 alpha (Homo sapiens), P48426. PI5P4Kalpha enzyme, ADP-Glo luminescence, 60 min; stronger effect = lower value. max response, %. actives 1.2% (n = 330,000). AID 652105, 2013; active = max response of -50% or lower; inconclusive = between -30% and -50%; inactive = -30% or higher; note: value at the top dose of about 77 µM; % is set by controls: 0 for no effect and ±100 for the full control effect
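Enzyme plus substrate dispensed, test compounds pinned in, then ATP (5 microM final) added. After 60 min at RT, ADP-Glo reagent 1 for 45 min and reagent 2 for 30 min preceded luminescence imaging.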
HP1b binding inh – HTS for Inhibitors of HP1-beta Chromodomain Interactions with Methylated Histone Tails. Chromobox protein homolog 1 (Homo sapiens), P83916. actives 0.56% (n = 390,000). AID 540317, 2011. AlphaScreen HP1-beta / biotin-H3K9me3 peptide binding. Potency, µM (doses to about 114 µM), without a hit: at the highest dose activity change, negative = inhibition, most hits filed as inhibitors; note: potency is the fitted concentration of half-maximal effect; nearly all actives have a fitted effect of over 70% in size
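HP1-beta protein (50 nM final) preincubated 30 min at room temperature with biotinylated H3(1-18)K9me3 peptide (50 nM) in PBS pH 7.4, 0.01% Tween-20, then compound added for 30 min. AlphaScreen streptavidin donor/nickel chelate acceptor beads (10 ug/mL final), 30 min dark, luminescence read.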
BAZ2B block – qHTS Assay for Inhibitors of BAZ2B | AlphaScreen BAZ2B-H3K14Ac peptide displacement | Potency, µM (doses to about 114 µM), inactives show top-dose activity change, negative = inhibition, hits mostly inhibitors | actives 4.4% (n = 360,000); note: potency is the fitted concentration of half-maximal effect; % is set by controls: 0 for no effect and ±100 for the full control effect; nearly all actives have a fitted effect of over 60% in size
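Compounds, titrated to a top concentration of 110 uM, were incubated 30 min at room temperature with preformed BAZ2B/acetyl-K14 H3 peptide complex (50 nM each). Proximity signal was measured by AlphaScreen after 20 min with beads.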
An asterisk follows results filed as active; ? = inconclusive; / = not tested or not shown; [ ] = remark or other dose. Unless noted, calls come from the whole dose curve; as a rule, active = well fitted inhibition curve with a large enough effect; inconclusive = small, poorly fitted or top-dose-only effect; inactive = no such curve, though single readings can be large or run the other way.

SMILES	L3MBTL1 block	G9a inh	JMJD2A Tudor inh	PI5P4Ka inh	HP1b binding inh	BAZ2B block
COc1ccc(CNC(=O)c2cc3ccccn3n2)cc1OC	/	2%[59 µM]	-23%	/	22%	-2%
CCN(Cc1cccs1)C(=O)CN1C(=O)NC(c2ccccc2)(c2ccccc2)C1=O	-3%	7.9µM*	-30%	-3	7%	-4%
CCCn1c(=O)c2ccccc2n2c(=S)[nH]nc12	/	3.5µM*	1.4µM*	-10	27%	-5%
COc1ccccc1/C=C/C=N/Nc1cccc(C(=O)O)c1	/	-4%	?	-19	-22%	-33%
O=C(C1CCN(Cc2ccc(F)cc2)CC1)N(CCO)Cc1ccccc1	1%	?	3.5µM*	0	-23%	-16%
Cc1nc2cnc(N3CCN(C)CC3)nc2n(-c2ccccc2)c1=O	/	9%[0.501 µM]	/	/	/	/
Cc1cc2oc(C(=O)N(Cc3ccco3)Cc3ccccc3Cl)c(C)c2cc1C	/	12%[59 µM]	-6%	/	44%	3%
C/C(=N\Nc1ccc([N+](=O)[O-])cc1[N+](=O)[O-])C(C)(C)C(C(=O)O)C(=O)O	-3%	?	22µM*	13	-16%	?
CCC(=O)N(CCC(c1ccco1)C(C)C)Cc1ccccc1 (stereo unspecified)	9%	/	79µM*	-3	0%	4%
Cc1cc(C)c2sc(N(CCN(C)C)C(=O)c3cc(Cl)sc3Cl)nc2c1	/	45µM*	?	-3	5%	/
Cc1ccc(NNC(=O)c2ccno2)cc1C	5%	6.3µM*	79µM*	-9	-3%	1%
O=C(Nc1ccc(O)cc1C(=O)O)c1ccc2c(c1)C(=O)N(Cc1ccco1)C2=O	-7%[11.4 µM]	?	?	/	-9%	50µM*
Cc1cccc(NC(=O)CN2CCN(CC(=O)Nc3cccc(C)c3)CC2)c1	3%	50µM*	-17%	/	17%	6%
Fc1cccc(Cl)c1CNc1n[nH]c(-c2ccco2)n1	/	-8%[59 µM]	-20%	/	28%	?
COc1ccc(OC)c(Cc2nnc(CCC(=O)NCc3ccc(C)s3)o2)c1	-10%	25µM*	-9%	3	10%	?
O=C(NCc1ccc(Cl)cc1Cl)c1ccccn1	13%	-24%	5%	/	24%	32%
O=C(c1cccc([N+](=O)[O-])c1)n1nc(-c2ccccc2)nc1NCc1ccccc1	3%	45µM*	?	1	-12%	-7%
NS(=O)(=O)c1ccc(NC(=O)CN2C(=O)COc3ccc(Cl)cc32)cc1	/	?	?	/	18%	-38%
COc1ccc(-n2c(=O)c3c4c(sc3n3c(=S)[nH]nc23)CCC4)cc1	2%	2.5µM*	10µM*	-10	15%	-14%
Cc1cc2ccccc2n1-c1ccc(C(=O)N2CCC(C(=O)NCc3ccc(F)cc3)CC2)s1	/	-51%[59 µM]	-33%	/	32%	?
Cc1cc2nc(SCCOC(=O)Nc3ccc(Cl)cc3)nc(C)c2cc1C	-8%	2µM*	-16%	-2	22%	-39%
O=C(Nc1ccccc1)c1[nH]ncc1[N+](=O)[O-]	/	-35%[59 µM]	-4%	-1	50%	17%
CC/C=C/[C@@H](c1ccccc1)[C@H](C)C(O)CC(=O)SC(C)(C)C (stereo partly specified)	/	/	48%	/	79%	/
Cc1ccc2c(c1)Oc1ccc([N+](=O)[O-])cc1C(=O)N2	/	9%	-16%	0	25%	-2%
Cc1ccc(Cn2c(C(C)NC(=O)c3ccccc3)nc3ccccc32)cc1 (stereo unspecified)	/	-1%[59 µM]	-15%	/	76%	17%
SMILES	L3MBTL1 block	G9a inh	JMJD2A Tudor inh	PI5P4Ka inh	HP1b binding inh	BAZ2B block
Cc1nc2cnc(Oc3ccccc3)nc2n(Cc2cccs2)c1=O	/	10%[0.501 µM]	/	/	/	/
CN1Cc2sccc2C(c2ccc(O)c(O)c2)C1 (stereo unspecified)	/	8.4µM*	/	/	/	/
Cc1nnc(SCC(=O)Nc2sccc2C(N)=O)s1	-26%	?	-9%	?	28%	4%
COC(=O)C(Cc1c[nH]c2ccccc12)NC(=O)COc1ccc(Cl)cc1Cl (stereo unspecified)	/	?	?	/	-9%	-27%
C=CCNc1nc(C(=O)OCC(=O)NCc2ccccc2OC)cs1	-11%	10%[59 µM]	-14%	-4	4%	2%
CCOC(=O)c1noc2ncnc(Nc3cccc(OC)c3)c12	/	20%[59 µM]	-11%	/	11%	-2%
Fc1cccc(Nc2nc(N3CCOCC3)nc(N3CCOCC3)n2)c1	2%	12%	-11%	0	20%	-10%
Cc1cc(C(=O)CN2CCCCC2)c(C)n1-c1ccc(F)cc1	-5%	-13%[59 µM]	-29%	1	-14%	?
Cc1cc(C)cc(OCC(=O)Nc2nc3c(s2)CC(C(C)(C)C)CC3)c1 (stereo unspecified)	/	-7%[59 µM]	-8%	/	15%	-3%
O=C(O)c1cnn(-c2nc(-c3cccc(F)c3)cs2)c1C(F)(F)F	-2%	50µM*	-17%[11.4 µM]	5	25%	-38%
CCc1ccc(C(=O)c2cn(CC(=O)Nc3ccc4c(c3)OCO4)c3cc(OC)c(OC)cc3c2=O)cc1	/	-28%[59 µM]	-35%	/	26%	79µM*
COc1ccc(S(=O)(=O)Nc2ccc(-n3cccc3)cc2)cc1	/	50µM*	56µM*	-17	45µM*	71µM*
COc1ccccc1C1C(C(N)=O)=C(C)Nc2nc(SCc3ccccc3F)nn21 (stereo unspecified)	/	-21%[59 µM]	-22%	/	10%	-18%
COc1ccccc1N1CCN(C(=O)C2CCN(S(=O)(=O)c3cccs3)CC2)CC1	/	14%[59 µM]	-20%	/	10%	0%
O=C(O)COc1ccccc1-c1nc(-c2ccccc2)c(-c2ccccc2)[nH]1	-5%	79µM*	-33%	7	-5%	?
Cc1cc(C(=O)O)ccc1-n1c(C)cc(/C=C(/C#N)C(=O)Nc2ccccc2)c1C	?	/	-9%	?	17%	?
CC(=O)c1cccc(NC(=O)[C@H](Cc2ccccc2)N2Cc3ccccc3C2=O)c1	/	2%[59 µM]	-18%	/	18%	-21%
COc1ccc(C2C(C(=O)c3ccco3)=C(O)C(=O)N2CCN2CCOCC2)cc1 (stereo unspecified)	/	50µM*	?	2	20%	-16%
CN(Cc1ccc(Br)cc1)CC(O)COc1cccc(Br)c1 (stereo unspecified)	/	22µM*	5µM*	30	?	79µM*
CC(C)NCC(O)COCCOc1ccc(Br)cc1 (stereo unspecified)	6%	-8%[59 µM]	-9%	10	21%	6%
Cc1cc(C)c(C(=O)Nc2ccccc2)c(SCC(=O)Nc2ccc(Br)cc2C)n1	/	4%[59 µM]	-4%	/	29%	1%
O=C(Nc1cccc([N+](=O)[O-])c1)Nc1cccs1	/	40µM*	?	0	-8%	?
CCOC(=O)c1c(NC(=O)c2ccco2)n(C2CCCCC2)c2nc3ccccc3nc12	10%	50µM*	-15%	/	54%	13%
O=C(Nc1ccc(C(=O)OCc2cc(=O)n3c4c(sc3n2)CCCC4)cc1)c1ccccc1	/	17%[59 µM]	-6%	/	12%	-2%
